Legend:
Test in all cases: DAPPL (digital affinity profiling via proximity ligation, sequencing); 10 mM Tris-HCl pH 7.5, 50 mM NaCl, 1 mM DTT, 4% glycerol, room temperature, 30 min; GST-TFs on glutathione beads, 16-mer random dsDNA library, 0.1% formaldehyde crosslink after washing; high values mean tight binding
Details in all cases: protein: recombinant; tags: N-terminal GST; dsDNA, one strand shown
ERF = biological target: T1, ERF (Homo sapiens, UniProt P50548 1-548)
T1 sequence: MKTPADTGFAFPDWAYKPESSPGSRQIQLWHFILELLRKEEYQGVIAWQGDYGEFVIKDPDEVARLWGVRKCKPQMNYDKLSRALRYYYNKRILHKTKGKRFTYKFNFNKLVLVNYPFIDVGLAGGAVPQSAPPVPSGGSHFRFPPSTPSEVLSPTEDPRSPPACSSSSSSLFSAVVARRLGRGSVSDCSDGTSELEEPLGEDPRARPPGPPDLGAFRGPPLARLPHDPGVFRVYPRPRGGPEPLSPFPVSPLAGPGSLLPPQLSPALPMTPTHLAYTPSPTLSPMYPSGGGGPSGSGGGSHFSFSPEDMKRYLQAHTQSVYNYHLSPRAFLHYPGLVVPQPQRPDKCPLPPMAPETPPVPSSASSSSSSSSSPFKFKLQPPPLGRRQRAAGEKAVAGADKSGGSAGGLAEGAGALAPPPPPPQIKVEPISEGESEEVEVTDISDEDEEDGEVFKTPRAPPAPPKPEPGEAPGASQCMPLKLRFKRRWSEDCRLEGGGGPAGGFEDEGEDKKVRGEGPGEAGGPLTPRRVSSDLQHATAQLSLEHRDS
Outline: (§1)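 Each value of binding signal is a hexamer's read frequency for a factor divided by the same hexamer's frequency in the tag-only sample. Barcoded, bead-captured GST fusions of human transcription factors made in yeast were pooled with that sample and incubated with 200 nmole of a random double-stranded 16-mer DNA library in Tris/NaCl/DTT/glycerol buffer at room temperature for 30 min. Washing, 0.1% formaldehyde crosslinking, proximity ligation, PCR and Illumina NextSeq500 sequencing followed.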

ETV3L = biological target: T2, ETV3L (Homo sapiens, UniProt Q6ZN32 1-361)
T2 sequence: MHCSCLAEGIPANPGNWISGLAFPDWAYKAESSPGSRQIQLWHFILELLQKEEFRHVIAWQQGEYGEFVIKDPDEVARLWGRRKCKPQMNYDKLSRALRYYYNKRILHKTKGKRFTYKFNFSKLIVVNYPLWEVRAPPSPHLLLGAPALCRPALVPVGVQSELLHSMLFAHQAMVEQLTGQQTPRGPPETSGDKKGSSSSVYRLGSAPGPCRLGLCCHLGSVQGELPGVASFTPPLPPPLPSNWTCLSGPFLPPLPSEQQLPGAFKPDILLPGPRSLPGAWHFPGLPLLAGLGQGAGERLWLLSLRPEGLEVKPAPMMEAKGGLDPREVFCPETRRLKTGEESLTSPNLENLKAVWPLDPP
Outline: as §1

ETS2 = biological target: T3, ETS2 (Homo sapiens, UniProt P15036 1-469)
T3 sequence: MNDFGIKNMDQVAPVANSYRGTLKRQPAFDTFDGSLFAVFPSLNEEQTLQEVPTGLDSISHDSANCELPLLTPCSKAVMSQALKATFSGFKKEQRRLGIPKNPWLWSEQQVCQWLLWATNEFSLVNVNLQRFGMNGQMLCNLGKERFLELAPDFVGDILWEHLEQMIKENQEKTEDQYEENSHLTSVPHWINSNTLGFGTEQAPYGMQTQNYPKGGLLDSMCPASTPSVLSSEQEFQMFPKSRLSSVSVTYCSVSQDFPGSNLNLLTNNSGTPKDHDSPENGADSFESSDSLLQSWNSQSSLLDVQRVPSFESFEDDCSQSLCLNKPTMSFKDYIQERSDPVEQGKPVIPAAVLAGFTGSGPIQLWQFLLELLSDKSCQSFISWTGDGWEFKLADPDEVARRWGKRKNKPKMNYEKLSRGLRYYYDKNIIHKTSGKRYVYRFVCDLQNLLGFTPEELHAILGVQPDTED
Outline: as §1

SPDEF = biological target: T4, SPDEF (Homo sapiens, UniProt O95238 1-335)
T4 sequence: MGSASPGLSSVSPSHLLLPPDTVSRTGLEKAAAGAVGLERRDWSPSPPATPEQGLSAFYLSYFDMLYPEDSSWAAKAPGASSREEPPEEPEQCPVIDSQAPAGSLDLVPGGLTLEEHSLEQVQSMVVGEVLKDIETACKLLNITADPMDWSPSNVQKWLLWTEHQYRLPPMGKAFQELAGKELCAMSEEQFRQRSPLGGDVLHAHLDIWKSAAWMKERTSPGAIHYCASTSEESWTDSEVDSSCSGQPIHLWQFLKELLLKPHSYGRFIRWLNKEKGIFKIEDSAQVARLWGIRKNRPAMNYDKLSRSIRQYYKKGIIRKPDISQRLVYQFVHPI
Outline: as §1

ETV7 = biological target: T5, ETV7 (Homo sapiens, UniProt Q9Y603 1-341)
T5 sequence: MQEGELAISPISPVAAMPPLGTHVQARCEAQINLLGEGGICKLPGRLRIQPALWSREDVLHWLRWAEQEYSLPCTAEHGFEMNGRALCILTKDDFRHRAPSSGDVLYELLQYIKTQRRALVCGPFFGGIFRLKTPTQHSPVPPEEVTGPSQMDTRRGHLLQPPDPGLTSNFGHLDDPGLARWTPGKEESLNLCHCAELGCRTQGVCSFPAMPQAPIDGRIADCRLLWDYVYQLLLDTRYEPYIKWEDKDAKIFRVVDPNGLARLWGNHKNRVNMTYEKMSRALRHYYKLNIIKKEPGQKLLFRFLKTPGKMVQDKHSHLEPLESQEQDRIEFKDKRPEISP
Outline: as §1

ELF5 = biological target: T6, ELF5 (Homo sapiens, UniProt Q9UKW6-2 1-255)
T6 sequence: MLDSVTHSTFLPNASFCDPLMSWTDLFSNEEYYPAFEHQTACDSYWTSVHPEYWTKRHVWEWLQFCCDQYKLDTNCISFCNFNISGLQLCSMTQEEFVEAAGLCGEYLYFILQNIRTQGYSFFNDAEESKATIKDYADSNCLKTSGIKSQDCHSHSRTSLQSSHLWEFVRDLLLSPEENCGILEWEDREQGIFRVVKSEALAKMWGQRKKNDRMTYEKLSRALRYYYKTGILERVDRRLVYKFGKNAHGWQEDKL
Outline: as §1

ETV3 = biological target: T7, ETV3 (Homo sapiens, UniProt P41162-2 1-143)
T7 sequence: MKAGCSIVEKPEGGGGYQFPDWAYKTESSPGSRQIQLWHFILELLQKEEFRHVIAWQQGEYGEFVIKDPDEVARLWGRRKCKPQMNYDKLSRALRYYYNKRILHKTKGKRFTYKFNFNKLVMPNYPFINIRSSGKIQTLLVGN
Outline: as §1

ETV6 = ETV6 (Homo sapiens, UniProt P41212 1-452)
Chain of ETV6 (P41212 whole entry): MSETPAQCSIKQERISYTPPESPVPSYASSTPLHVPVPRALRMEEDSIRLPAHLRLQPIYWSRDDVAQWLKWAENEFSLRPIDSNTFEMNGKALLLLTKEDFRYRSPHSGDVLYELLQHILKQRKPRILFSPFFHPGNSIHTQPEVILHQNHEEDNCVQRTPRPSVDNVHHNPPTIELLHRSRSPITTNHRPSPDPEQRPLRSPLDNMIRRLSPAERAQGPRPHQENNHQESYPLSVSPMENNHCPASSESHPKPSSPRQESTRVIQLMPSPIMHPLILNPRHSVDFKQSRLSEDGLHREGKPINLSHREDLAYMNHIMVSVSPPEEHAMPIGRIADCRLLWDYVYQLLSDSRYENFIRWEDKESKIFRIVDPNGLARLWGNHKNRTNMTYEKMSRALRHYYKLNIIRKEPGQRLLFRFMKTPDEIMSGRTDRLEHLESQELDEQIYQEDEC
Outline: as §1

Row | Sequence | binding signal (ERF) | binding signal (ETV3L) | binding signal (ETS2) | binding signal (SPDEF) | binding signal (ETV7) | binding signal (ELF5) | binding signal (ETV3) | binding signal (ETV6)
1 | GGTAAT | 1.13 fold enrichment (6-mer frequency, TF over GST control) | 1.06 fold enrichment (6-mer frequency, TF over GST control) | 1.08 fold enrichment (6-mer frequency, TF over GST control) | 1.11 fold enrichment (6-mer frequency, TF over GST control) | 1.14 fold enrichment (6-mer frequency, TF over GST control) | 1.16 fold enrichment (6-mer frequency, TF over GST control) | 1.06 fold enrichment (6-mer frequency, TF over GST control) | 1.16 fold enrichment (6-mer frequency, TF over GST control)
2 | TACTAA | 1.2 fold enrichment (6-mer frequency, TF over GST control) | 1.23 fold enrichment (6-mer frequency, TF over GST control) | 1.21 fold enrichment (6-mer frequency, TF over GST control) | 1.22 fold enrichment (6-mer frequency, TF over GST control) | 1.35 fold enrichment (6-mer frequency, TF over GST control) | 1.25 fold enrichment (6-mer frequency, TF over GST control) | 1.19 fold enrichment (6-mer frequency, TF over GST control) | 1.24 fold enrichment (6-mer frequency, TF over GST control)
3 | TTTGGA | 1.2 fold enrichment (6-mer frequency, TF over GST control) | 1.21 fold enrichment (6-mer frequency, TF over GST control) | 1.19 fold enrichment (6-mer frequency, TF over GST control) | 1.23 fold enrichment (6-mer frequency, TF over GST control) | 1.3 fold enrichment (6-mer frequency, TF over GST control) | 1.15 fold enrichment (6-mer frequency, TF over GST control) | 1.19 fold enrichment (6-mer frequency, TF over GST control) | 1.15 fold enrichment (6-mer frequency, TF over GST control)
4 | TAGAAT | 1.17 fold enrichment (6-mer frequency, TF over GST control) | 1.09 fold enrichment (6-mer frequency, TF over GST control) | 1.06 fold enrichment (6-mer frequency, TF over GST control) | 1.07 fold enrichment (6-mer frequency, TF over GST control) | 1.13 fold enrichment (6-mer frequency, TF over GST control) | 1.08 fold enrichment (6-mer frequency, TF over GST control) | 1.05 fold enrichment (6-mer frequency, TF over GST control) | 1.15 fold enrichment (6-mer frequency, TF over GST control)
5 | CGTTCC | 1.4 fold enrichment (6-mer frequency, TF over GST control) | 1.43 fold enrichment (6-mer frequency, TF over GST control) | 1.48 fold enrichment (6-mer frequency, TF over GST control) | 1.5 fold enrichment (6-mer frequency, TF over GST control) | 1.3 fold enrichment (6-mer frequency, TF over GST control) | 1.65 fold enrichment (6-mer frequency, TF over GST control) | 1.41 fold enrichment (6-mer frequency, TF over GST control) | 1.42 fold enrichment (6-mer frequency, TF over GST control)
6 | CATTCG | 1.21 fold enrichment (6-mer frequency, TF over GST control) | 1.17 fold enrichment (6-mer frequency, TF over GST control) | 1.17 fold enrichment (6-mer frequency, TF over GST control) | 1.15 fold enrichment (6-mer frequency, TF over GST control) | 1.18 fold enrichment (6-mer frequency, TF over GST control) | 1.13 fold enrichment (6-mer frequency, TF over GST control) | 1.27 fold enrichment (6-mer frequency, TF over GST control) | 1.27 fold enrichment (6-mer frequency, TF over GST control)
7 | TCCTGG | 1.43 fold enrichment (6-mer frequency, TF over GST control) | 1.83 fold enrichment (6-mer frequency, TF over GST control) | 1.82 fold enrichment (6-mer frequency, TF over GST control) | 2.13 fold enrichment (6-mer frequency, TF over GST control) | 1.56 fold enrichment (6-mer frequency, TF over GST control) | 2.35 fold enrichment (6-mer frequency, TF over GST control) | 1.74 fold enrichment (6-mer frequency, TF over GST control) | 1.77 fold enrichment (6-mer frequency, TF over GST control)
8 | CGCCTC | 1.37 fold enrichment (6-mer frequency, TF over GST control) | 1.49 fold enrichment (6-mer frequency, TF over GST control) | 1.27 fold enrichment (6-mer frequency, TF over GST control) | 1.39 fold enrichment (6-mer frequency, TF over GST control) | 1.26 fold enrichment (6-mer frequency, TF over GST control) | 1.43 fold enrichment (6-mer frequency, TF over GST control) | 1.37 fold enrichment (6-mer frequency, TF over GST control) | 1.42 fold enrichment (6-mer frequency, TF over GST control)
9 | CTTTCT | 1.63 fold enrichment (6-mer frequency, TF over GST control) | 1.5 fold enrichment (6-mer frequency, TF over GST control) | 1.55 fold enrichment (6-mer frequency, TF over GST control) | 1.44 fold enrichment (6-mer frequency, TF over GST control) | 1.46 fold enrichment (6-mer frequency, TF over GST control) | 1.5 fold enrichment (6-mer frequency, TF over GST control) | 1.52 fold enrichment (6-mer frequency, TF over GST control) | 1.52 fold enrichment (6-mer frequency, TF over GST control)
10 | GGTACT | 1.38 fold enrichment (6-mer frequency, TF over GST control) | 1.3 fold enrichment (6-mer frequency, TF over GST control) | 1.31 fold enrichment (6-mer frequency, TF over GST control) | 1.31 fold enrichment (6-mer frequency, TF over GST control) | 1.2 fold enrichment (6-mer frequency, TF over GST control) | 1.28 fold enrichment (6-mer frequency, TF over GST control) | 1.24 fold enrichment (6-mer frequency, TF over GST control) | 1.16 fold enrichment (6-mer frequency, TF over GST control)
11 | TATTAG | 1 fold enrichment (6-mer frequency, TF over GST control) | 1.04 fold enrichment (6-mer frequency, TF over GST control) | 1.06 fold enrichment (6-mer frequency, TF over GST control) | 1.06 fold enrichment (6-mer frequency, TF over GST control) | 1.03 fold enrichment (6-mer frequency, TF over GST control) | 1.06 fold enrichment (6-mer frequency, TF over GST control) | 1.05 fold enrichment (6-mer frequency, TF over GST control) | 1.05 fold enrichment (6-mer frequency, TF over GST control)
12 | AAAGAT | 1.24 fold enrichment (6-mer frequency, TF over GST control) | 1.17 fold enrichment (6-mer frequency, TF over GST control) | 1.16 fold enrichment (6-mer frequency, TF over GST control) | 1.23 fold enrichment (6-mer frequency, TF over GST control) | 1.12 fold enrichment (6-mer frequency, TF over GST control) | 1.15 fold enrichment (6-mer frequency, TF over GST control) | 1.28 fold enrichment (6-mer frequency, TF over GST control) | 1.17 fold enrichment (6-mer frequency, TF over GST control)
13 | CTCTCC | 1.43 fold enrichment (6-mer frequency, TF over GST control) | 1.44 fold enrichment (6-mer frequency, TF over GST control) | 1.43 fold enrichment (6-mer frequency, TF over GST control) | 1.22 fold enrichment (6-mer frequency, TF over GST control) | 1.31 fold enrichment (6-mer frequency, TF over GST control) | 1.37 fold enrichment (6-mer frequency, TF over GST control) | 1.45 fold enrichment (6-mer frequency, TF over GST control) | 1.37 fold enrichment (6-mer frequency, TF over GST control)
14 | TGCTTA | 1.1 fold enrichment (6-mer frequency, TF over GST control) | 1.09 fold enrichment (6-mer frequency, TF over GST control) | 1.1 fold enrichment (6-mer frequency, TF over GST control) | 1.18 fold enrichment (6-mer frequency, TF over GST control) | 1.12 fold enrichment (6-mer frequency, TF over GST control) | 1.03 fold enrichment (6-mer frequency, TF over GST control) | 1.18 fold enrichment (6-mer frequency, TF over GST control) | 1.1 fold enrichment (6-mer frequency, TF over GST control)
15 | GATATG | 1.09 fold enrichment (6-mer frequency, TF over GST control) | 1.08 fold enrichment (6-mer frequency, TF over GST control) | 1.18 fold enrichment (6-mer frequency, TF over GST control) | 1.24 fold enrichment (6-mer frequency, TF over GST control) | 1.07 fold enrichment (6-mer frequency, TF over GST control) | 1.14 fold enrichment (6-mer frequency, TF over GST control) | 1.12 fold enrichment (6-mer frequency, TF over GST control) | 1.04 fold enrichment (6-mer frequency, TF over GST control)

Source: publication PMC7862700, “An all-to-all approach to the identification of sequence-specific readers for epigenetic DNA modifications on cytosine”
